# An excerpt weighted towards active compounds, which were near 12% of everything screened.
# PLK1 PBD inh: inhibitors of human PLK1 polo-box domain binding; Potency, µM, inactives show max response, negative = inhibition, hits mostly inhibitors; AID 720504; P53350; 2.8% of 360,000 active; Plk1 PBD binding of FITC phosphopeptide, fluorescence polarization; note: potency is the fitted concentration of half-maximal effect; series mostly up to about 57 µM; % is set by controls: 0 for no effect and ±100 for the full control effect; nearly all actives have a fitted effect of over 65% in size
# JMJD2A Tudor: inhibitors of human JMJD2A Tudor domain | AID 504339 | O75164 | Potency, µM (top dose mostly 114 µM), inactives show at the highest dose activity change, negative = inhibition, usual class: inhibitors | 4.4% of 390,000 active | AlphaScreen JMJD2A-Tudor / H3K4me3 peptide binding; note: potency is the fitted concentration of half-maximal effect; % is set by controls: 0 for no effect and ±100 for the full control effect; nearly all actives have a fitted effect of over 50% in size
# G9a inh: G9a (human) methyltransferase inhibition. AID 504332. Q96KQ7. G9a H3K9 monomethylation, AlphaScreen, 2 h. Potency, µM (top dose mostly 102 µM), inactives show top-dose activity, negative = inhibition, actives largely listed as inhibitors. 8.8% of 350,000 active; note: potency is the fitted concentration of half-maximal effect; % is set by controls: 0 for no effect and ±100 for the full control effect; nearly all actives have a fitted effect of over 75% in size
#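 G9a (20 nM) preincubated 15 min RT with compounds, then 500 nM biotinylated H3K9 peptide and 20 uM SAM added; 2 h RT reaction. Monomethyl-H3K9 product detected by AlphaScreen with anti-H3K9me1 antibody, streptavidin donor and anti-rabbit IgG acceptor beads.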
# HP1b chromo inh: HP1-beta chromodomain-methylated histone interaction inhibition; P83916; AlphaScreen HP1-beta / biotin-H3K9me3 peptide binding; Potency, µM (highest dose often 114 µM), for the others: at the highest dose activity change, negative = inhibition, usual class: inhibitors; 0.56% of 390,000 active; note: potency is the fitted concentration of half-maximal effect; nearly all actives have a fitted effect of over 70% in size
#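 AlphaScreen: HP1-beta (50 nM) preformed 30 min with biotin-H3(1-18)K9me3 peptide (50 nM) in PBS pH 7.4, 0.01% Tween-20. Compound added for 30 min at RT, then streptavidin donor/nickel chelate acceptor beads (10 ug/mL) for 30 min.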
# BAZ2B inh: BAZ2B (human) inhibition | Q9UIF8 | AlphaScreen BAZ2B-H3K14Ac peptide displacement | Potency, µM (top dose mostly 114 µM), for the others: at the highest dose activity change, negative = inhibition, usual class: inhibitors | 4.4% of 360,000 active; note: potency is the fitted concentration of half-maximal effect; % is set by controls: 0 for no effect and ±100 for the full control effect; nearly all actives have a fitted effect of over 60% in size
#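 In this displacement format the biotinylated H3(5-23) peptide acetylated at Lys14 serves as ligand at 50 nM, with BAZ2B at 50 nM in PBS pH 7.4 containing 0.01% Tween-20. Donor and acceptor beads are 10 ug/mL final.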
# PI5P4K alpha inh: blocks human PI5P4K alpha kinase activity. max response, %. P48426. PI5P4Kalpha enzyme, ADP-Glo luminescence, 60 min; hits give low values. 1.2% of 330,000 active. AID 652105; active = max response of -50% or lower; inconclusive = between -30% and -50%; inactive = -30% or higher; note: value at the top dose of about 77 µM; % is set by controls: 0 for no effect and ±100 for the full control effect
#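 Compounds were pin-transferred onto PI5P4Kalpha and substrate in HEPES pH 7.4 buffer with EGTA, CHAPS and 5% DMSO. ATP (5 microM final) started the reaction, which ran 60 minutes at room temperature before ADP-Glo detection.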
# The depositor's hits bear a star; ? = inconclusive; nt = no result shown; [ ] = another dose, or the depositor's remark. Unless noted, calls come from the whole dose curve; as a rule, active = well fitted curve in the direction sought with a large enough effect; inconclusive = small, poorly fitted or top-dose-only effect, or another doubt; inactive = no such curve, though single readings can be large; an effect the other way counts as inactive or inconclusive.
SMILES,PLK1 PBD inh,JMJD2A Tudor,G9a inh,HP1b chromo inh,BAZ2B inh,PI5P4K alpha inh
CCOc1ccc(C2C=C(c3ccc(C)cc3)Nc3ncnn32)cc1 (centres undefined),nt,nt,28.2µM*,nt,12.1%,nt
COc1cc(F)ccc1S(=O)(=O)n1c(C)nc2ccccc21,-13.3%,-6.8%,nt,41.2%,5.3%,6.4
Cc1cc(C(=O)COc2cc(F)ccc2[N+](=O)[O-])c(C)n1C1CC1,-6.7%,?,35.5µM*,-6.5%,?,-6.5
O=C(COc1ccc2c3c(c(=O)oc2c1)CCC3)N1CCCCC1,-2.3%,-11.9%,-1.3%,4.3%,-6.6%,-7.4
CCCOc1ccc(-c2nc3ccccc3c(=O)o2)cc1,nt,-1.7%,10.4%[59 µM],34.4%,6.1%,nt
Cc1ccccc1CN1C(=O)C(O)(CC(=O)c2cccc(Br)c2)c2ccccc21 (centres undefined),nt,-32.4%,13.4%[59 µM],38.7%,1.0%,nt
Cc1ccc(OCC(O)CNC2CCCC2)c(C)c1 (centres undefined),-13.1%,-18.3%,nt,13.4%,2.4%,0.6
CC1(C)CC(=O)C2=C(C1)N=c1s/c(=C/c3ccc(F)c(F)c3)c(=O)n1C2c1ccc(F)cc1 (centres undefined),-11.9%,-19.8%,-8.9%[59 µM],-2.3%,1.2%,-4.7
CN(C(=O)c1ccccc1[N+](=O)[O-])c1ccccc1C(=O)NCc1ccccc1,-6.4%,-10.3%,9.7%,24.3%,-4.7%,-0.8
CCN1CCN(c2ccc(S(=O)(=O)N3CCCCC3)cc2NC(=O)c2ccc([N+](=O)[O-])o2)CC1,-14.8%,?,35.5µM*,?,-31.7%,10.5
COc1cccc2cc(C(=O)N3CCN(c4ccccn4)CC3)c(=O)oc12,-24.6%,23.3%[11.4 µM],32.8%[12.7 µM],-3.4%,10.7%,4.8
COCCN1CCn2c(nc3cc(NC(C)=O)ccc32)C1,?,-18.5%,35.5µM*,40.1%,-15.4%,-3.1
Cc1ccc(CNc2ncnc3onc(C)c23)cc1,nt,-17.5%,-0.2%[59 µM],43.3%,16.8%[57.1 µM],nt
C=C1CC[C@H](O)C/C1=C/C=C1\CCC[C@]2(C)[C@@H]([C@H](C)/C=C/[C@H](C)C(C)C)CC[C@@H]12,-21.8%,?,14.1µM*,4.4%,-26.2%,-8.3
Fc1ccc(CNCc2ccccc2C(F)(F)F)cc1,-0.8%,-0.7%,?,49.0%,6.4%,16.0
NS(=O)(=O)c1ccc(-c2ccc(/C=C3\C(=O)Nc4ccccc43)o2)cc1,nt,nt,nt,nt,-37.8%,nt
COc1ccc(N2C(=O)CC(Sc3nc4ccccc4s3)C2=O)cc1OC (centres undefined),-23.5%,-13.8%,31.6µM*,30.4%,-18.5%,2.3
CCn1c(C(=O)N2CCC(C(=O)NCCCSC3CCCCC3)CC2)cc2sccc21,-8.9%,?,39.8µM*,3.0%,?,11.0
COc1ccc(NC2CCCN(C(=O)CCc3scnc3C)C2)cc1 (centres undefined),-8.2%,-19.0%,?,-3.6%,-24.6%,1.3
CCOc1cc(/C=C\c2nc(O)c([N+](=O)[O-])c(=O)[nH]2)ccc1OC(C)C,-8.7%,-17.6%,?,25.0%,-2.6%,-2.7
O=C(CCNc1n[nH]c(=O)[nH]c1=O)N1CCCCC1,-4.2%,-18.7%,20.3%[59 µM],17.7%,4.3%,nt
O=C1c2oc3ccc(Cl)cc3c(=O)c2C(c2ccco2)N1CCN1CCOCC1 (centres undefined),-6.6%,-24.6%,11.2µM*,9.5%,-35.8%,-0.6
Oc1cc(O)c2c(c1)O[C@H](c1ccc(O)c(O)c1)[C@H](O)C2,-6.3%,-16.5%,10µM*,18.1%,?,-1.7
O=C(c1ccc2c(c1)N(Cc1cccc(Cl)c1)C(=O)c1ccccc1S2=O)N1CCN(c2cccc(C(F)(F)F)c2)CC1 (centres undefined),nt,-8.7%,-1.5%[59 µM],5.5%,-5.6%,nt
O=C(NCCCN1CCOCC1)c1cc(S(=O)(=O)N2CCCCC2)ccc1Cl,-6.1%,nt,nt,nt,nt,2.1
COCCCNC(=S)NNC(=S)Nc1ccc(F)cc1F,-13.1%,1.58µM*,2.51µM*,-13.2%,?,nt
COc1ccc(C(=O)C2CCCN(C(=O)c3ccnn3C)C2)c(C)c1 (centres undefined),-2.7%,-12.5%,-1.6%[12.7 µM],10.5%,-9.7%,0.0
CSc1ccccc1NC(=O)CN(C)C(C)C(=O)NCc1ccc2c(c1)OCO2 (centres undefined),-9.3%,5.01µM*,nt,?,nt,-2.0
